Test in all cases: DAPPL (digital affinity profiling via proximity ligation, sequencing); 10 mM Tris-HCl pH 7.5, 50 mM NaCl, 1 mM DTT, 4% glycerol, room temperature, 30 min; GST-TFs on glutathione beads, 16-mer random dsDNA library, 0.1% formaldehyde crosslink after washing; high values mean tight binding
Holding throughout (conditions): protein: recombinant; tags: N-terminal GST; dsDNA, one strand shown

The target of assay [1] is T1, FLI1 (Homo sapiens, UniProt Q01543 1-452).
T1 sequence: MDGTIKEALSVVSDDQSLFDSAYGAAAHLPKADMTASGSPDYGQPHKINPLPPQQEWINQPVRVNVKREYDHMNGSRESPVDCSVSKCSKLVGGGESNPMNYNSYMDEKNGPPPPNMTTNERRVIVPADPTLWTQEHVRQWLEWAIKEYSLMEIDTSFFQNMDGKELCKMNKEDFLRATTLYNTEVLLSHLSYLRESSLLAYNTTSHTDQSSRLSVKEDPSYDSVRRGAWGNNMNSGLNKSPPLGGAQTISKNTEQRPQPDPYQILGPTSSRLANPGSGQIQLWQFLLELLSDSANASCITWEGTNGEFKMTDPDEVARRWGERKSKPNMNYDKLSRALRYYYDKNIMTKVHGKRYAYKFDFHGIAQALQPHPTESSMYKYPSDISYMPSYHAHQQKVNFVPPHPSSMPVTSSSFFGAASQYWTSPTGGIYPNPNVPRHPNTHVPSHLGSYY
In a few lines:
(§1)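 Human transcription factors were made in yeast as GST fusions, captured on glutathione beads and barcoded with DNA. With a tag-only sample included, the pool was incubated with 200 nmole of a random double-stranded 16-mer DNA library in Tris/NaCl/DTT/glycerol buffer at room temperature for 30 min, then crosslinked with 0.1% formaldehyde after washing, ligated by proximity, amplified and sequenced. For binding signal, each hexamer's read frequency for a factor is divided by its frequency for the tag-only sample.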

Assay [2] addresses T2, SPIC (Homo sapiens, UniProt Q8N5J4 1-248).
T2 sequence: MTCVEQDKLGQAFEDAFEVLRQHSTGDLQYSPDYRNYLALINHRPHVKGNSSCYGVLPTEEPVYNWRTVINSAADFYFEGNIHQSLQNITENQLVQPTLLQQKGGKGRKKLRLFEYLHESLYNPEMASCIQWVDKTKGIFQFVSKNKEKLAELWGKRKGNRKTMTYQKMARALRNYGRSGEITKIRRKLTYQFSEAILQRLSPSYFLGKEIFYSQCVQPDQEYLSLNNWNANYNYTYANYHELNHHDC
In a few lines:
as §1

Assay [3] has as its target T3, ETV3 (Homo sapiens, UniProt P41162-2 1-143).
T3 sequence: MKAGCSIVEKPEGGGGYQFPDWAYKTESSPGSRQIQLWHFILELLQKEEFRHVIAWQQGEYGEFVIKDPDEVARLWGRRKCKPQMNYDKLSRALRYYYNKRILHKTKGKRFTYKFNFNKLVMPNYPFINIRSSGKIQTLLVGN
In a few lines: as §1

With ATTCGG, the binding signal in assay [1] is 1.01 fold enrichment (6-mer frequency, TF over GST control); in assay [2], 1.04 fold enrichment (6-mer frequency, TF over GST control); in assay [3], 1.02 fold enrichment (6-mer frequency, TF over GST control).
